These results are taken from PubChem BioAssay.

The structures appear in SMILES notation. Values without a mark were called inactive. The rule behind the calls is not given here.

One assay is described as follows: blockers of DNA damage checkpoint Chk1 activation – imaging, HeLa, hydroxyurea, phospho-Chk1 antibody, percent positive cells, primary screen (AID 1186). The note with it: hydroxyurea-induced phospho-Chk1 immunofluorescence imaging, higher = more signal.
Regarding `CC(C)(C)OC(=O)CC[C@@]1(C(=O)N2CCOCC2)N=C(c2ccc(OCCCO)cc2)O[C@@H]1c1ccccc1CN=[N+]=[N-]`, the z-score was 0.158.

As to `CC[C@@H]1C=C(C(=O)O)[C@H](c2cccc(Cl)c2)N1S(=O)(=O)c1ccc(C)cc1`, the z-score is 0.198. Regarding `COC(=O)[C@H](Cc1ccccc1)N1CC(C)(OC)O[C@@H](Cc2ccccc2)[C@H]1/C=C/C1CC1` (some centres not stated), the z-score was 0.512. On the same count and under the same terms, under `CO[C@H]1O[C@H](CO)[C@@H](OC(=O)Nc2ccccc2)[C@@H]2OC(=O)[C@@H](Cc3ccccc3)C/C=C/C[C@H](Cc3ccccc3)C(=O)O[C@@H]12` stands -0.741; under `CCCCC=C[C@@H](NC(=O)C(C)(C)C)c1ccccc1`, 0.579; under `COc1ccc([Si](C)(C)[C@H]2[C@H](CC(=O)N3CCC[C@H]3CO)O[C@@]3(C(=O)N(Cc4cccc(N5CCCCC5=O)c4)c4ccccc43)[C@@H]2C)cc1`, -0.319. Take `O=C(NCC(F)(F)F)[C@@H]1c2ccccc2C(=O)N(Cc2cc(C(F)(F)F)cc(C(F)(F)F)c2)[C@H]1c1ccc(CO)cc1`: the z-score was -0.373.

On to `CN1C(=O)C2C(C1=O)C1C=C(CCCO)C2C(C2CC2)N1C` (configuration not stated), for which the z-score is -0.0182.

As for `C=CCNC(=O)[C@@H]1[C@H]2C(=O)O[C@H](c3ccccc3)[C@H](c3ccccc3)N2[C@H](c2ccc(O)cc2)[C@@]12C(=O)N(C(=O)OCCOC)c1ccc(C#CCC(C(=O)OC)C(=O)OC)cc12`, the z-score is -0.0611.

Take `CCOC(=O)C[C@H]1[C@H](OC(=O)c2cc3ccccc3oc2=O)[C@@H](NC(=O)Cc2ccc(OC)cc2)c2cc(OCCCO)ccc2N1C(=O)Cc1ccc(OC)cc1`: the z-score was 0.212. Take `COCCCNC(=O)[C@@]1(Cc2ccccc2I)c2ccccc2C(=O)N(Cc2ccccc2C(F)(F)F)[C@H]1c1ccc(CO)cc1`: the z-score is 0.0894. On the same count and under the same terms, to `CC1C2C(CCCO)=CC(C3C(=O)N(C)C(=O)C23)N1Cc1cccc(OC(F)(F)F)c1` (configuration not stated) belongs -0.324. As to `CC(C)c1ccc(NN2C(C(O)C(C)c3ccccc3)C=CC3C(=O)N(c4ccccc4)C(=O)C32)cc1` (configuration not stated), the z-score was 0.545. In the case of `CCOC(=O)C[C@H]1[C@H](OC(=O)c2ccccc2-c2ccccc2)[C@@H](NC(=O)CC(C)C)c2cc(OCCCO)ccc2N1C(=O)c1ccccc1`, the z-score is -0.439. Same read-out and setting: under `COC(=O)[C@@]1(Cc2ccc(F)cc2)[C@H]2c3cc(C(=O)N(C)C)n(Cc4ccsc4Br)c3C[C@H]2CN1C(=O)c1ccccc1` stands -0.219; under `COCCCNC(=O)[C@@]1(Cc2ccccc2I)c2ccccc2C(=O)N(Cc2ccccc2OC)[C@H]1c1ccc(CO)cc1`, -0.14; under `COc1ccc([Si](C)(C)[C@H]2[C@H](CC(=O)N3CCC[C@H]3CO)O[C@@]3(C(=O)N(C)c4c(Br)cc(C)cc43)[C@@H]2C)cc1`, 0.27.

A short description of another assay: blockers of DNA damage checkpoint Chk1 activation – imaging, HeLa, hydroxyurea, phospho-Chk1 nuclear intensity, primary screen (AID 1187). Note: test concentration not given here. The note with it: hydroxyurea-induced phospho-Chk1 immunofluorescence imaging, higher = more signal.
`Cc1ccc(S[C@]2(C(=O)NCc3ccccc3)CC(=O)N(Cc3ccccc3C(F)(F)F)[C@@H]2c2ccc(CO)cc2I)cc1`: the z-score is 0.923. Take `C=CCNC(=O)[C@@H]1[C@H]2C(=O)O[C@H](c3ccccc3)[C@H](c3ccccc3)N2[C@H](c2ccc(OCCO)cc2)[C@@]12C(=O)Nc1ccc(C#CC3=CCCCC3)cc12`: the z-score was 0.273. Still for that read-out and setting: under `Cc1ccc(S[C@]2(C(=O)NCc3ccccc3)CC(=O)N(Cc3ccccc3Cl)[C@@H]2c2ccc(CO)cc2)cc1` stands 0.622; under `COc1cccc(C)c1NC(=O)O[C@H]1[C@H](OC(=O)Nc2ccccc2-c2ccccc2)[C@@H](OC(=O)Nc2ccccc2-c2ccccc2)[C@@H](OC)O[C@@H]1CO`, 0.604. For `Cc1ccc(N2C(=O)c3ccccc3[C@@H](C(=O)NCCN3CCOCC3)[C@@H]2c2ccc(CO)cc2)nc1`, the z-score was 0.274. `C=CC[C@@]1(C(=O)NCCCOC)N=C(c2ccc(OCCCO)cc2)O[C@@H]1c1ccccc1CN=[N+]=[N-]`: the z-score is -0.721. Consider `CC(=O)NCCCC[C@@H]1NC(=O)[C@H]2C[C@@H](C(=O)NCCCCCN)[C@@H](c3ccc(O)cc3)N2C1=O`, for which the z-score is -0.163. Still for that read-out and setting: under `C=C(COC)C(=O)CC[C@H](OC(C)=O)c1ccc(CO)o1` stands -0.842; under `Cc1cccc([C@H]2C[C@H]3C(Br)=C[C@@]2(CO)C(=O)[C@]32CO2)c1`, -0.557; under `[N-]=[N+]=NCc1ccccc1[C@H]1OC(c2ccc(OCCCO)cc2)=N[C@@]1(Cc1ccccc1N=[N+]=[N-])C(N)=O`, 0.516.

On to `COc1ccc(C(O)C2C=CC3C(=O)N(c4ccccc4)C(=O)C3N2Nc2ccccc2F)c2ccccc12` (configuration not stated), for which the z-score is -0.3. In the case of `CN1C(=O)C2C=CC(C(O)COCc3ccccc3)N(Nc3ccc([N+](=O)[O-])cc3[N+](=O)[O-])C2C1=O` (configuration not stated), the z-score is -0.803. The same measure, in the same setting: under `O=C1O[C@@H](c2ccccc2)[C@@H](c2ccccc2)N2[C@@H](c3ccccc3OCCO)[C@]3(C(=O)Nc4ccc(C#CC5(O)CCCCCC5)cc43)[C@@H](C(=O)N3CCCCCCC3)[C@H]12` stands 0.639; under `COC(=O)Cn1c(C(=O)N(C)C)cc2c1C[C@H]1CN(C(=O)c3ccccc3)[C@@](Cc3ccccc3)(C(=O)OC)[C@@H]21`, 0.286.

`CCCCCCc1nc(Cc2cc(OC)c(OC)c(OC)c2)c(C)c2c1[Si](C(C)C)(C(C)C)OC2`: the z-score is -0.386.

Turning to `Cc1ccc(S[C@]2(C(=O)NC(C)C)CC(=O)N(Cc3ccccc3)[C@@H]2c2ccc(CO)cc2)cc1`, the z-score is -0.32. Same read-out and setting: under `CC(C)[Si](C#Cc1ccccc1)(O[C@H](c1ccccc1)c1cn(Cc2ccccc2)nn1)C(C)C` stands 0.124; under `CCOC(=O)C[C@H]1[C@H](OC(=O)c2cc3ccccc3oc2=O)[C@@H](NC(=O)c2ccc(-c3ccccc3)cc2)c2cc(OCCCO)ccc2N1C(=O)Cc1ccc(OC)cc1`, -0.0512. As for `CC(C)(C)OC(=O)CC[C@@]1(C(=O)N2CCOCC2)N=C(c2ccc(OCCCO)cc2)O[C@@H]1c1ccccc1CN=[N+]=[N-]`, the z-score was 0.291. Take `CC[C@@H]1C=C(C(=O)O)[C@H](c2cccc(Cl)c2)N1S(=O)(=O)c1ccc(C)cc1`: the z-score was -0.141. The same measure, in the same setting: to `COC(=O)[C@H](Cc1ccccc1)N1CC(C)(OC)O[C@@H](Cc2ccccc2)[C@H]1/C=C/C1CC1` (some centres not stated) belongs 1.22; to `CO[C@H]1O[C@H](CO)[C@@H](OC(=O)Nc2ccccc2)[C@@H]2OC(=O)[C@@H](Cc3ccccc3)C/C=C/C[C@H](Cc3ccccc3)C(=O)O[C@@H]12`, -0.467; to `CCCCC=C[C@@H](NC(=O)C(C)(C)C)c1ccccc1`, -0.124.

Take `COc1ccc([Si](C)(C)[C@H]2[C@H](CC(=O)N3CCC[C@H]3CO)O[C@@]3(C(=O)N(Cc4cccc(N5CCCCC5=O)c4)c4ccccc43)[C@@H]2C)cc1`: the z-score is 0.519. Regarding `O=C(NCC(F)(F)F)[C@@H]1c2ccccc2C(=O)N(Cc2cc(C(F)(F)F)cc(C(F)(F)F)c2)[C@H]1c1ccc(CO)cc1`, the z-score was -0.356. In the case of `CN1C(=O)C2C(C1=O)C1C=C(CCCO)C2C(C2CC2)N1C` (configuration not stated), the z-score is 0.162.

Consider `C=CCNC(=O)[C@@H]1[C@H]2C(=O)O[C@H](c3ccccc3)[C@H](c3ccccc3)N2[C@H](c2ccc(O)cc2)[C@@]12C(=O)N(C(=O)OCCOC)c1ccc(C#CCC(C(=O)OC)C(=O)OC)cc12`, for which the z-score was -0.187. Turning to `CCOC(=O)C[C@H]1[C@H](OC(=O)c2cc3ccccc3oc2=O)[C@@H](NC(=O)Cc2ccc(OC)cc2)c2cc(OCCCO)ccc2N1C(=O)Cc1ccc(OC)cc1`, the z-score is 0.199.

Consider `COCCCNC(=O)[C@@]1(Cc2ccccc2I)c2ccccc2C(=O)N(Cc2ccccc2C(F)(F)F)[C@H]1c1ccc(CO)cc1`, for which the z-score was -0.0472. Same read-out and setting: to `CC1C2C(CCCO)=CC(C3C(=O)N(C)C(=O)C23)N1Cc1cccc(OC(F)(F)F)c1` (configuration not stated) belongs -0.301. With `CC(C)c1ccc(NN2C(C(O)C(C)c3ccccc3)C=CC3C(=O)N(c4ccccc4)C(=O)C32)cc1` (configuration not stated), the z-score is 0.739.

For `CCOC(=O)C[C@H]1[C@H](OC(=O)c2ccccc2-c2ccccc2)[C@@H](NC(=O)CC(C)C)c2cc(OCCCO)ccc2N1C(=O)c1ccccc1`, the z-score was -0.151.

As for `COC(=O)[C@@]1(Cc2ccc(F)cc2)[C@H]2c3cc(C(=O)N(C)C)n(Cc4ccsc4Br)c3C[C@H]2CN1C(=O)c1ccccc1`, the z-score was -1.12.

Regarding `COCCCNC(=O)[C@@]1(Cc2ccccc2I)c2ccccc2C(=O)N(Cc2ccccc2OC)[C@H]1c1ccc(CO)cc1`, the z-score is 0.04.

Turning to `COc1ccc([Si](C)(C)[C@H]2[C@H](CC(=O)N3CCC[C@H]3CO)O[C@@]3(C(=O)N(C)c4c(Br)cc(C)cc43)[C@@H]2C)cc1`, the z-score was 0.523.
